In PubChem BioAssay:
Calls of active or inactive are those of the source.

Legend:
[1] = binders of probe aFSTL3 on microarray, primary screen, stem cell growth factor project, biochemical, small-molecule microarray, fluorescence 635/667 (AID 1064); conditions: higher = more signal;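 note: measures binding of the biotinylated anti-FSTL3 antibody to printed compounds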
[2] = binders from COS7 lysate, DM2A8 probe, primary screen, torsin A project, cell lysate, small-molecule microarray, fluorescence 635/667 (AID 1065); conditions: higher = more signal, COS7 lysate expressing mutant human TOR1A
[3] = binders of probe aFGF2 on microarray, primary screen, stem cell growth factor project, biochemical, small-molecule microarray, fluorescence 635/667 (AID 1067); conditions: higher = more signal;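 note: measures binding of biotinylated aFGF2 protein to printed compounds on slides; z-score merges feature fluorescence and signal-to-noise across triplicate slides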
[4] = binders of probe aFGF10 on microarray, primary screen, stem cell growth factor project, biochemical, small-molecule microarray, fluorescence 635/667 (AID 1071); conditions: higher = more signal;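 note: score merges 667 nm spot intensity and signal to noise from triplicate slides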
[5] = molecular target: Neurogenic locus notch homolog protein 2 (Homo sapiens) (UniProt Q04721); test: Notch2 binders on small-molecule microarrays, primary screen, biochemical, small-molecule microarray, 635 nm fluorescence, stem cell growth factors (AID 1073); conditions: Notch2 binding, higher = more signal
Chain of Neurogenic locus notch homolog protein 2 (Homo sapiens) (Q04721 whole entry, looked up, canonical isoform): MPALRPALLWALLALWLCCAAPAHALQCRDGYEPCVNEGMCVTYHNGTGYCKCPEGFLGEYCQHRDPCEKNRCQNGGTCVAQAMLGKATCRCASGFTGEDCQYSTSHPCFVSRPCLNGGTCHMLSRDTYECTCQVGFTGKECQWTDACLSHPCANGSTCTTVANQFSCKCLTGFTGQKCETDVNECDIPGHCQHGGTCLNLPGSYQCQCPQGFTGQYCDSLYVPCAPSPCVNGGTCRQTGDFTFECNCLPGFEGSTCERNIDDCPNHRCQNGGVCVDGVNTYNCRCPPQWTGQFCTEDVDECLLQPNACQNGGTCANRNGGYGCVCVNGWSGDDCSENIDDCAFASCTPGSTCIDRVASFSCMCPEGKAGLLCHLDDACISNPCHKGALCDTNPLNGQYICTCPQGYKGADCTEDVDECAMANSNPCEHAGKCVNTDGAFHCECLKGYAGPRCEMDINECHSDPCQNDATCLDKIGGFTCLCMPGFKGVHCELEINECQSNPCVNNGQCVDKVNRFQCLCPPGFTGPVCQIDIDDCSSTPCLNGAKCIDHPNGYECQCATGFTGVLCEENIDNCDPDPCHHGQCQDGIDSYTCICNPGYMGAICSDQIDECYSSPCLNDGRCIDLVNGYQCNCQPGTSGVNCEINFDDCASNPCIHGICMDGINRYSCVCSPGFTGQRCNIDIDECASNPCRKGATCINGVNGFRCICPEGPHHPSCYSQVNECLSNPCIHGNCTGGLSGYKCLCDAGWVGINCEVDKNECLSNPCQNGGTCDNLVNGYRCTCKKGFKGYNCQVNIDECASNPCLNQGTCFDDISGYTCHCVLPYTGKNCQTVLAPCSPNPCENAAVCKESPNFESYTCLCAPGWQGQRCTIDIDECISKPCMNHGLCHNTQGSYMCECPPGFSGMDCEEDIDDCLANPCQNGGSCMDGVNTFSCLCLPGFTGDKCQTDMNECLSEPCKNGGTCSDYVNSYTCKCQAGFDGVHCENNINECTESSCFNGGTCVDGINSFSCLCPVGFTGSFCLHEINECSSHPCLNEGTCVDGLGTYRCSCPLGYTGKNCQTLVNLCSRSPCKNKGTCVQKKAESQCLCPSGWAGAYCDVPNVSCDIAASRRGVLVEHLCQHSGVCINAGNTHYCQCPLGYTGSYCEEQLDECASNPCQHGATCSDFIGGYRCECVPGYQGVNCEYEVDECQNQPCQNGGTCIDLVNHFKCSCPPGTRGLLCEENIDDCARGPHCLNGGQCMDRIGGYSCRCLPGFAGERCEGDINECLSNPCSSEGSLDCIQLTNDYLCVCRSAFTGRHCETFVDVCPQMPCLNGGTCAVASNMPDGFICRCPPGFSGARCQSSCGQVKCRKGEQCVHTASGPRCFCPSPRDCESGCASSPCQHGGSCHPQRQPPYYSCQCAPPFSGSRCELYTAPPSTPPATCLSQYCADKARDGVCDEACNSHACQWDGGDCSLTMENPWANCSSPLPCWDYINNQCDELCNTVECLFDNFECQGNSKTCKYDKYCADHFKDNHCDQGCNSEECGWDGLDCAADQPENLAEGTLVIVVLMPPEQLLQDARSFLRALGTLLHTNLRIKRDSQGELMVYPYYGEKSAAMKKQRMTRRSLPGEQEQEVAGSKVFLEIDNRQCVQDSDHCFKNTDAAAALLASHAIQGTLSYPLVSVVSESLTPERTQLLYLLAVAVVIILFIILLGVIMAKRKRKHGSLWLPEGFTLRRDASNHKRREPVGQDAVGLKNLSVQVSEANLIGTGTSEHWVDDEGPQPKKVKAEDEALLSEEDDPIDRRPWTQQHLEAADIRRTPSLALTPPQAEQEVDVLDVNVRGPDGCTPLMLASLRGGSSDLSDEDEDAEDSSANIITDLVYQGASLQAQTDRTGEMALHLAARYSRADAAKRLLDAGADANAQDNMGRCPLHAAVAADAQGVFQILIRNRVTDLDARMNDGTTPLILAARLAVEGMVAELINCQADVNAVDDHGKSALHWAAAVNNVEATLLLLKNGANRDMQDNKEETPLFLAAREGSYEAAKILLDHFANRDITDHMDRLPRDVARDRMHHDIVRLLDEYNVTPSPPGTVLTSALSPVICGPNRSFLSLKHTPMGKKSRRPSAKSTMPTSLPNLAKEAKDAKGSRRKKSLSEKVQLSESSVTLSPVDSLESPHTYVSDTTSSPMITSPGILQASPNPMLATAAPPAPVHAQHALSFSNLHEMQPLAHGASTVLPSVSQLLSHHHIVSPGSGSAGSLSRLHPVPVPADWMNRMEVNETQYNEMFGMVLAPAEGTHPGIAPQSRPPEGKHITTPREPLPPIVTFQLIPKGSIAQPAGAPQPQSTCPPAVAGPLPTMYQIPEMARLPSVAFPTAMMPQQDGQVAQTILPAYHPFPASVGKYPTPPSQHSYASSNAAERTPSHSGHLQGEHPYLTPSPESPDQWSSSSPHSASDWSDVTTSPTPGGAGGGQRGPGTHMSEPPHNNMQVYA

[6] = molecular target: Pro-neuregulin-1, membrane-bound isoform (Homo sapiens) (UniProt Q02297); test: NRG1 binders on small-molecule microarrays, primary screen, psychiatric disease protein project, biochemical, small-molecule microarray, fluorescence 635/667 (AID 1075); conditions: NRG1 binding, 635 nm fluorescence, higher = more signal;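 note: score combines 667 nm spot fluorescence with signal to noise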
Chain of Pro-neuregulin-1, membrane-bound isoform (Homo sapiens) (Q02297 whole entry, looked up, the tested form may be a part, canonical isoform): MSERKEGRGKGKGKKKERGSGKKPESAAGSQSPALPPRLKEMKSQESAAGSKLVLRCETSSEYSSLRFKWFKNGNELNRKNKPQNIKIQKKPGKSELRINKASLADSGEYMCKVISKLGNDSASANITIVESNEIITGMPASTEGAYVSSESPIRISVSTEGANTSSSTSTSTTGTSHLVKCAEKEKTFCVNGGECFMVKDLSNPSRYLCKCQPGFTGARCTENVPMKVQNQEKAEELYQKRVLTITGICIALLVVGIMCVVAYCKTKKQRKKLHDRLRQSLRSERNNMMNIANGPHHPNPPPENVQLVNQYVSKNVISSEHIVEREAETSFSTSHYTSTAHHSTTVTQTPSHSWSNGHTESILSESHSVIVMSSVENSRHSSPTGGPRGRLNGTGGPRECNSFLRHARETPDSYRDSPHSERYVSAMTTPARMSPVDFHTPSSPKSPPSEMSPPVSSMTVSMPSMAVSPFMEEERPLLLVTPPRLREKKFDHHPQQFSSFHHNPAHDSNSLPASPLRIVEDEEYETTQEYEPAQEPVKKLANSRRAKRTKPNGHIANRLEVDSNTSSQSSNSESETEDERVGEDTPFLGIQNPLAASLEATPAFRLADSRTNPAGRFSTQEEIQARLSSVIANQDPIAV

[7] = tested on: Neuregulin-1 EGF-like domain; test: binders of neuregulin-1 EGF-like domain, primary screen, biochemical, small-molecule microarray, 635 nm fluorescence (AID 1081); conditions: small-molecule microarray binding, higher = more signal;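 note: binding of the protein to compounds printed on small-molecule microarray slides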
[8] = FRG1 promoter luciferase signal modulators, primary screen, FRG1 inhibition for FSHD, cell-based, C2C12 myotubes, firefly/Renilla luciferase, luminescence (AID 1084); conditions: higher = more signal, called active from +8 up or from −8 down
[9] = binders of probe aFST on microarray, primary screen, stem cell growth factor project, biochemical, small-molecule microarray, fluorescence 635/667 (AID 1086); conditions: higher = more signal;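 note: score merges 667 nm fluorescence with signal-to-noise of each printed compound spot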
[10] = binders of probe aHhip on microarray, primary screen, stem cell growth factor project, biochemical, small-molecule microarray, fluorescence 635/667 (AID 1087); conditions: higher = more signal;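 note: score merges spot fluorescence at 667nm with spot signal to noise ratio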

SMILES	composite z-score [1]	composite z-score [2]	composite z-score [3]	composite z-score [4]	composite z-score [5]	composite z-score [6]	composite z-score [7]	z-score [8]	composite z-score [9]	composite z-score [10]
COCCOC(=O)N1C(=O)[C@@]2(c3cc(C#Cc4ccc(OC)cc4)ccc31)[C@H](c1ccccc1OCCO)N1[C@H](c3ccccc3)[C@H](c3ccccc3)OC(=O)[C@H]1[C@@H]2C(=O)N1CCN(c2ncccn2)CC1	-0.173	0.489	-0.0336	0.619	0.568	0.4	1.23	-1.23 (inactive)	0.172	-0.0618
Cc1ccc(S[C@]2(C(=O)NC3CC3)CC(=O)N(C3Cc4ccccc4C3)[C@@H]2c2ccc(CO)cc2)cc1	0.631	-0.233	0.11	-0.563	-0.363	1.08	0.836	-2.83 (inactive)	-0.175	-0.134
COc1ccc(C(O)C2C=CC3C(=O)N(c4ccccc4)C(=O)C3N2Nc2ccccc2F)cc1OCc1ccccc1 (stereo not given)	0.873	-0.217	0.5	0.775	1.65	1.17	0.99	3.15 (inactive)	1.1	0.0274
Cc1ccc(S[C@]2(C(=O)NCC(C)C)CC(=O)N(Cc3cc(C(F)(F)F)cc(C(F)(F)F)c3)[C@@H]2c2ccc(CO)cc2I)cc1	1.61	-0.367	-0.113	-0.637	-1.1	1.13	0.102	-0.286 (inactive)	0.0584	-0.216
CCOC(=O)C1=CCC(c2ccccc2)N(S(=O)(=O)CC[Si](C)(C)C)C1 (stereo not given)	-0.264	0.701	-0.137	-0.765	-0.606	0.0168	-0.518	-3.74 (inactive)	-0.407	-0.0994
O=C1OCCC/C=C\[C@H]2OC34C=CCN(CCN5CCOCC5)C(=O)[C@H]3N(CCCO)C(=O)[C@@H]4C12 (stereo not given in full)	-0.0893	0.95	-0.168	-1.07	-0.793	1.47	0.993	0.562 (inactive)	-0.209	-0.216
COc1ccc(C(O)C2C=CC3C(=O)N(C)C(=O)C3N2N2CCCCC2)c2ccccc12 (stereo not given)	-0.226	0.0595	0.192	0.988	1.65	1.27	1.07	-0.292 (inactive)	0.858	0.176
O=C(NCc1ccc(F)cc1)[C@H]1C[C@H]2C(=O)N[C@@H](Cc3ccccc3)C(=O)N2[C@H]1c1ccc(O)cc1	1.12	0.949	-0.185	-0.685	-0.878	-0.242	1.2	1.1 (inactive)	-0.823	-0.0645
[N-]=[N+]=NCc1ccccc1C[C@]1(C(=O)N2CCOCC2)N=C(c2ccc(OCCCO)cc2)O[C@H]1c1ccccc1N=[N+]=[N-]	0.0631	1.43	0.136	1.12	1.55	0.872	1.29	-0.395 (inactive)	2.05	0.259
CC(CO)N1C(=O)[C@@H]2C3C(=O)OCCC/C=C\[C@H]3OC23C=CCN(c2ccc4ccccc4c2)C(=O)[C@@H]13 (stereo not given in full)	0.122	-0.933	-0.118	-0.594	-0.874	0.168	1.26	-0.775 (inactive)	-0.576	-0.0994
O=C1O[C@H](c2ccccc2)[C@H](c2ccccc2)N2[C@H]1[C@@H](C(=O)NC[C@H](O)c1ccccc1)[C@]1(C(=O)Nc3ccccc31)[C@H]2c1ccc(OCCO)cc1	0.0809	0.267	-0.039	0.345	0.404	1.05	1.21	1.8 (inactive)	0.368	0.0551
O=C(O)[C@@]1(CCS(=O)(=O)c2ccccc2)COC(c2ccc(OCCCO)cc2)=N1	0.803	-0.715	-0.196	-0.0573	-0.243	0.964	1.35	0.143 (inactive)	-0.0694	0.35
O=C(NCc1ccccc1)[C@@]1(Cc2ccccc2)N=C(c2ccc(OCCCO)cc2)O[C@H]1c1ccccc1	0.398	1.92	0.0557	0.177	1.56	1.76	1.05	-2.23 (inactive)	1.07	-0.201
CCOC(=O)C[C@H]1[C@H](OC(=O)Cc2ccc3c(c2)OCO3)[C@@H](NC(=O)c2ccc(-c3ccccc3)cc2)c2cc(OCCCO)ccc2N1C(=O)Cc1ccc(OC)cc1	-0.429	0.816	-0.0636	0.412	0.819	0.337	0.269	-3.25 (inactive)	0.339	-0.415
CCCCCN1CC=CC23O[C@@H]4/C=C\CCCOC(=O)C4[C@H]2C(=O)N(C(CO)C(C)C)[C@@H]3C1=O (stereo not given in full)	-0.101	-0.856	-0.103	-0.106	-0.65	-0.583	1.52	-0.196 (inactive)	-0.384	0.0854
CN1C(=O)C2C=CC(C(O)C3CCCCC3)N(Nc3ccc([N+](=O)[O-])cc3[N+](=O)[O-])C2C1=O (stereo not given)	0.0318	0.548	0.0331	0.752	1.6	1.59	1.32	0.358 (inactive)	1.51	0.236
[N-]=[N+]=NCc1ccccc1C[C@]1(C(=O)NCC(O)CO)N=C(c2ccc(OCCCO)cc2)O[C@H]1c1ccccc1 (stereo not given in full)	0.881	0.34	-0.0039	-0.48	-0.316	0.958	0.849	-0.938 (inactive)	0.506	0.158

SMILES	composite z-score [1]	composite z-score [2]	composite z-score [3]	composite z-score [4]	composite z-score [5]	composite z-score [6]	composite z-score [7]	z-score [8]	composite z-score [9]	composite z-score [10]
CCOC(=O)C1=CCC(c2ccc(C)cc2)N(S(=O)(=O)c2ccc(C)cc2)C1 (stereo not given)	0.464	-0.0577	-0.0499	0.101	0.255	0.38	0.923	-4.43 (inactive)	0.261	-0.0994
O=C1C[C@]2(c3ccc([N+](=O)[O-])cc3)C(=O)N(CCN3CCOCC3)c3cc(CO)ccc3[C@H]2N1C1CCCCC1	0.526	-0.808	-0.162	-0.212	-0.309	1.37	-0.251	-1.88 (inactive)	0.105	-0.121
COCCCNC(=O)C1N=C(c2ccc(OCCCO)cc2)N(c2ccccc2)O1 (stereo not given)	-0.39	0.461	0.0038	0.848	0.872	0.124	0.609	3.02 (inactive)	0.504	0.0176
COc1cc2c(cc1OC)CN(C(=O)[C@H]1[C@@H]3C(=O)O[C@@H](c4ccccc4)[C@@H](c4ccccc4)N3[C@@H](c3ccc(O)cc3)[C@]13C(=O)Nc1ccc(C#CCNC(N)=O)cc13)CC2	-0.297	0.0737	-0.0473	0.689	-0.0344	0.404	0.37	0.297 (inactive)	0.135	0.0854
CCOC1=C2C(CN(S(=O)(=O)c3ccc(C)cc3)C2c2ccc(C)cc2)C2C(=O)N(c3ccccc3)C(=O)C2C1 (stereo not given)	-0.208	-0.155	-0.0074	0.347	1.25	0.752	1.03	-0.62 (inactive)	0.585	-0.0618
C[N+](C)(C)CCCCNC(=O)[C@H]1C[C@H]2C(=O)N[C@@H](Cc3ccccc3)C(=O)N2[C@H]1c1ccc(O)cc1	0.288	0.504	-0.074	0.0806	-0.601	-0.158	1.22	0.605 (inactive)	-0.0662	-0.0645
O=C1O[C@@H](c2ccccc2)[C@@H](c2ccccc2)N2[C@@H](c3ccc(OCCO)cc3)[C@]3(C(=O)Nc4ccccc43)[C@@H](C(=O)NC[C@H](O)c3ccccc3)[C@H]12	-0.0164	0.0007	-0.019	-0.0455	1.27	1.24	1.26	-2.2 (inactive)	0.322	-0.145
CCOC(=O)C[C@H]1[C@H](OC(=O)Cc2ccc3c(c2)OCO3)[C@@H](NC(=O)c2ccc3ccccc3c2)c2cc(OCCCO)ccc2N1C(=O)c1ccccc1	-0.397	0.0993	-0.14	0.284	0.642	0.376	1.13	0.12 (inactive)	0.254	0.0373
CC(C)(C)OC(=O)CC[C@]1(C(=O)NCC(O)CO)COC(c2ccc(OCCCO)cc2)=N1 (stereo not given in full)	0.139	-0.382	-0.0551	-0.0211	1.13	1.97	1.21	0.555 (inactive)	1.24	-0.0645
O=C1C2C=CC(C(O)c3ccc(F)cc3)N(Nc3ccccc3F)C2C(=O)N1c1ccccc1 (stereo not given)	0.185	-0.333	0.124	0.439	1.16	1.99	1.23	-1.43 (inactive)	0.886	0.21
COc1ccc(C(=O)Nc2ccc(CN3C(=O)[C@@]4(O[C@@H](CCn5cc([C@H](O)c6ccccc6)nn5)[C@H]([Si](C)(C)c5ccc(OC)cc5)[C@H]4C)c4ccccc43)cc2)cc1	-0.197	0.315	0.484	-0.164	-0.244	0.258	1.05	-2.48 (inactive)	0.217	-0.0391
COCCn1c(C(=O)N2CCCC2)cc2c1C[C@H]1CN(C(=O)c3ccccc3)[C@@](Cc3ccc(F)cc3)(C(=O)OC)[C@@H]21	0.123	0.214	0.24	0.252	1.41	1.81	0.997	2.89 (inactive)	0.77	0.0078
CN(C)C(=O)[C@@]1(Cc2ccccc2)N=C(c2ccc(OCCCO)cc2)O[C@H]1c1ccccc1N=[N+]=[N-]	0.0567	-0.204	0.061	0.64	1.55	1.56	1.12	-1.66 (inactive)	1.69	-0.353
COc1ccc(CCN2C(=O)[C@@]3(Cc4ccccc42)c2ccccc2C(=O)N(Cc2ccccc2C(F)(F)F)[C@H]3c2ccc(CO)cc2)cc1	-0.402	-0.0678	-0.128	-0.106	-0.112	-0.112	0.791	0.453 (inactive)	-0.256	-0.0994
CC(=O)NCCCC[C@@H]1NC(=O)[C@@H]2C[C@H](C(=O)NCCCCCCNC(=O)CS)[C@H](c3cccc(OCCO)c3)N2C1=O	0.0659	0.311	-0.0212	0.283	0.149	0.632	1.24	0.743 (inactive)	0.414	-0.299
COCCOC(=O)N1C(=O)[C@@]2(c3cc(C#CCCO)ccc31)[C@H](C(=O)N1CCc3cc(OC)c(OC)cc3C1)[C@H]1C(=O)O[C@H](c3ccccc3)[C@H](c3ccccc3)N1[C@@H]2c1ccc(O)cc1	-0.239	0.761	0.0106	0.393	1.15	1.46	1.32	0.897 (inactive)	0.239	-0.0645
